We go through 13 compounds from PubChem BioAssay.

Values without a mark were called inactive. Active and inactive are the calls of the source.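 Rule for the calls: active = thallium flux through the channel raised or lowered by more than 3 SD from vehicle-only wells, actives on both sides; inactive = the rest.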

Experiment in all cases: modulators of BK channel variants, profiling panel, selectivity assay, cell-based, U2OS BacMam, thallium flux, beta subunits (AID 1259406);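 note: initial slope of Thallos dye fluorescence rise after thallium is added; log ratio against the mean of 0.3% DMSO vehicle wells on the same plate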
The subject of test [1] is F380Y. Particulars: at 30 µM.
Test [2] deals with F380Y/beta1. Particulars: at 30 µM.
Test [3] deals with F380Y/beta2Delta. As to conditions: at 30 µM.
Test [4] concerns F380Y/beta4. Particulars: at 30 µM.
The target in test [5] is Calcium-activated potassium channel subunit alpha-1 (Homo sapiens) + Leucine-rich repeat-containing protein 26 (Homo sapiens) (UniProt Q12791+Q2I0M4). As to conditions: F380Y/Slo1WT/gamma1, at 30 µM.
Chain of Calcium-activated potassium channel subunit alpha-1 (Homo sapiens) + Leucine-rich repeat-containing protein 26 (Homo sapiens) (Q2I0M4 whole entry, looked up, one chain of several): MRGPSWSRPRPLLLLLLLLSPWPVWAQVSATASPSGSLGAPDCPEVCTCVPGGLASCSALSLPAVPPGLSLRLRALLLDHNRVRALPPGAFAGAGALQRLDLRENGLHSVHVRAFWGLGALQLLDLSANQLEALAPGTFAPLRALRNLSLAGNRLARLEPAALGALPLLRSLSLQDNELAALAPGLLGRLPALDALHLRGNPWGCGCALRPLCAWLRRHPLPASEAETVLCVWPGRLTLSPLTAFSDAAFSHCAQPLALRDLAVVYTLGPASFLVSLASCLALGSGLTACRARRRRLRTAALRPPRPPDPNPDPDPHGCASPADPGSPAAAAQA
The subject of test [6] is R275C. As to conditions: at 30 µM.
Test [7] relates to R275C/beta1. Particulars: at 30 µM.
Test [8] relates to R275C/beta2Delta. Particulars: at 30 µM.
Test [9] relates to R275C/beta4. Particulars: at 30 µM.
The test system of test [10] is R275C/Slo1WT/beta2. Particulars: at 30 µM.

`O=C(NCC1CC1)c1ccccc1NS(=O)(=O)c1cccc2nonc12`: the log fold change Tl+ flux was 0.0757 in [1]; 0.0238 in test [2]; 0.0491 in test [3]; 0.0071 in [4]; -0.00954 in [5]; 1.3e-05 in [6]. In addition, the log fold change Tl+ flux in [7] was 0.0417; in test [8] it was 0.0268; in test [9], 0.0533; in test [10], 0.0216.
Take `Cc1oc(S(=O)(=O)N2CCOCC2)cc1C(=O)Nc1ccc(F)cc1`: the log fold change Tl+ flux in test [1] was 0.119 (active); in test [2] it was -0.00781; in test [3] it was -0.0147; in test [4] it was -0.000333; in test [5] it was 0.0253; in test [6], 0.0114. For the same compound, the log fold change Tl+ flux in test [7] is 0.0125; in test [8] it was 0.00085; in test [9], 0.00598; in test [10] it was -0.0174.
`CSc1cc(C(C)(C)C)[nH]n1`: the log fold change Tl+ flux in test [1] is -0.125 (active); in test [2], -0.0178; in test [3], -0.218 (active); in test [4], -0.423 (active); in [5], 0.0568; in [6], 0.0547. Also, the log fold change Tl+ flux in [7] was 0.173 (active); in [8] it was -0.014; in test [9], 0.047; in test [10], 0.0223.
As to `O=S(=O)(Cc1nc(-c2ccc3c(c2)OCCO3)cs1)c1ccccn1`, the log fold change Tl+ flux is -0.0443 in test [1]; -0.0373 in test [2]; 0.0231 in test [3]; -0.00916 in [4]; -0.0733 in test [5]; -0.0303 in [6]. The log fold change Tl+ flux was -0.0291 in [7], 0.0317 in [8], -0.00702 in [9] and -0.0322 in test [10].
Take `NC(CS(=O)(=O)Cc1ccco1)=NO`: the log fold change Tl+ flux was 0.0416 in [1]; 0.0173 in test [2]; 0.00572 in test [3]; 0.019 in test [4]; -0.0714 in test [5]; -0.017 in test [6]. The log fold change Tl+ flux in [7] was -0.00211; in [8], -0.0186; in test [9], -0.0304; in test [10], -0.0219.
On to `NC(=NC(=O)c1cccs1)c1cccs1`, for which the log fold change Tl+ flux is 0.00622 in test [1]; 0.0573 in test [2]; 0.0445 in test [3]; 0.0177 in test [4]; 0.0217 in test [5]; 0.0451 in test [6]. The log fold change Tl+ flux was 0.0586 in test [7], 0.0615 in test [8], 0.0555 in [9] and 0.0314 in test [10].
Regarding `Cc1c(Br)sc2sc(-c3ccnc(SCc4ccccc4)n3)c(C)c12`, the log fold change Tl+ flux in test [1] is -0.00256; in test [2] it was -0.0227; in test [3] it was -0.00739; in [4] it was -0.0356; in test [5], 0.0451; in [6], -0.000555. For the same compound, the log fold change Tl+ flux in test [7] is -0.0282; in [8], 0.0157; in test [9], -0.00767; in [10] it was -0.00994.
As for `O=C(CNc1cc(C(F)(F)F)cc(C(F)(F)F)c1)c1ccc(Cl)cc1`, the log fold change Tl+ flux is -0.0386 in test [1]; 0.0507 in [2]; -0.00515 in [3]; -0.0229 in test [4]; -0.0851 in test [5]; 0.0058 in test [6]. Moreover, the log fold change Tl+ flux in [7] was 0.0119; in [8], 0.000503; in [9], 0.0102; in test [10] it was 0.0351.
For the compound `O=C(NC1CCSC1)c1ccccc1NS(=O)(=O)c1ccccc1` (stereo not given), the log fold change Tl+ flux in [1] is -0.000365; in test [2], -0.00386; in test [3], -0.00638; in test [4], 0.00736; in test [5] it was -0.0334; in test [6], -0.153 (active). Further, the log fold change Tl+ flux in test [7] was -0.151 (active); in test [8] it was -0.158 (active); in test [9] it was -0.0828 (active); in test [10] it was -0.0155.
Take `Cc1ccc(S(=O)(=O)Oc2c(Cc3ccccc3)c(=O)n(C)c3ccccc23)cc1`: the log fold change Tl+ flux in test [1] is -0.047; in [2], -0.00429; in test [3], -0.0297; in [4], 0.0237; in test [5], -0.018; in test [6], -0.0579. Moreover, the log fold change Tl+ flux in test [7] was -0.0357; in test [8], -0.0097; in test [9], -0.0625; in test [10], 0.0422.
Consider `O=C(Nc1ccccc1)OCc1cc(-c2ccccc2)c(C(F)(F)F)s1`, for which the log fold change Tl+ flux in test [1] is -0.0321; in [2] it was -0.0201; in [3] it was -0.0141; in [4] it was -0.21 (active); in test [5] it was -0.173 (active); in [6], -0.0877 (active). Moreover, the log fold change Tl+ flux in [7] was -0.141 (active); in test [8] it was 0.0124; in test [9], -0.0566; in test [10], -0.0586.
On to `CSC(=S)NNC(=O)c1ccc(C(F)(F)F)cc1`, for which the log fold change Tl+ flux was 0.0858 in [1]; 0.233 (active) in [2]; 0.0998 in [3]; 0.29 (active) in test [4]; 0.1 in test [5]; 0.134 (active) in test [6]. Further, the log fold change Tl+ flux is 0.158 (active) in [7], 0.0788 in test [8], 0.305 (active) in test [9] and 0.232 (active) in test [10].
Take `CCOC(=O)C(C#N)=CNc1ccccc1OC(F)(F)F`: the log fold change Tl+ flux in test [1] was -0.00694; in test [2], -0.036; in test [3], 0.0178; in test [4] it was 0.027; in [5], -0.0183; in test [6], -0.0335. Also, the log fold change Tl+ flux in test [7] is -0.00201; in test [8], -0.00638; in test [9], -0.0357; in test [10], -0.0488.
